Data as given in the supplement of paper PMC11732987, “Enantioselective OTUD7B fragment discovery through chemoproteomics screening and high-throughput optimisation” (Communications Chemistry, 2025).

Key:
Assay in all cases: log2 ratio of Biotin-Ahx-Ub-VS probe labelling (fragment/DMSO); higher = less target engagement (more negative = stronger competition), active = hit call of the paper (q ≤ 0.05, log2 ratio ≤ -1)
Conditions in all cases: compound concentration: 200 uM; treatment time: 3 h
OTUD6B = target: T1, OTUD6B (UniProt Q8N6M0)
T1 sequence (whole entry): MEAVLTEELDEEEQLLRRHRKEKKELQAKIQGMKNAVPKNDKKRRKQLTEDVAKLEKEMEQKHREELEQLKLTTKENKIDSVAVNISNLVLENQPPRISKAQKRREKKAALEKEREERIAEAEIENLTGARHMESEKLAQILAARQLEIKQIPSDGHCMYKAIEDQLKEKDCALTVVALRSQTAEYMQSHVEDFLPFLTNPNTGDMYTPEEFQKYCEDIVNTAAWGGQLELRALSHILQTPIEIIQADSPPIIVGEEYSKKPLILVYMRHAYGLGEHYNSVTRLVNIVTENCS
Procedure, shortened: (§1)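 Fragment (200 µM) or vehicle was incubated for 3 h with triplicate HEK293T lysate samples of 495 µg, which were then treated with Biotin-Ahx-Ub-VS at 0.5 µM final for 1 h. Labelled DUBs were enriched on NeutrAvidin, digested with LysC and trypsin, and analysed by diaPASEF LC-MS/MS. Values are average log2 fragment/vehicle ratios from an unpaired t-test on global-median-normalised Spectronaut label-free quantities, using proteins with ≥2 unique peptides.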

OTUD7B = target: T2, OTUD7B (UniProt Q6GQQ9)
T2 sequence (whole entry): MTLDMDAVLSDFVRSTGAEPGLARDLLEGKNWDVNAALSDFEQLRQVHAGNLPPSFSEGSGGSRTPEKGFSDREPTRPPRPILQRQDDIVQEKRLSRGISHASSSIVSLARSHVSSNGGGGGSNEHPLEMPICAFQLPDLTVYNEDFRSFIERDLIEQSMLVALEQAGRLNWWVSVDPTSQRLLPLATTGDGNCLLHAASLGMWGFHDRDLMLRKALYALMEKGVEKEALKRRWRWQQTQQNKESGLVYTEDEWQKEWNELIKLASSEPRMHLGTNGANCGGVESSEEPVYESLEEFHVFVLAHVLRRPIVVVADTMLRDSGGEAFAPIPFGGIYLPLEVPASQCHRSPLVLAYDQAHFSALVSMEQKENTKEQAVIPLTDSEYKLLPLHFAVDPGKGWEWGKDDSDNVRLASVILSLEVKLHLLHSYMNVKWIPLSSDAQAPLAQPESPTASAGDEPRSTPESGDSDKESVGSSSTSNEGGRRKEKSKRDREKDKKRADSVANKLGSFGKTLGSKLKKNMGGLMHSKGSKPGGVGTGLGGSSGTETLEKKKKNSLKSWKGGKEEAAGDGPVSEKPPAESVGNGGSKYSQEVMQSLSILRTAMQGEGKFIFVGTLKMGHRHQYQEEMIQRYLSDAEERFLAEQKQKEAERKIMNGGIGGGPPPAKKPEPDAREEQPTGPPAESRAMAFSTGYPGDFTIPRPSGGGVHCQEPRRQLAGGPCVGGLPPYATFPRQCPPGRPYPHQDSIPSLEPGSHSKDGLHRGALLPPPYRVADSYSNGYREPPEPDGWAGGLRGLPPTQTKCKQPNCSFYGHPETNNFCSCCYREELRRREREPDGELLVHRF
Procedure, shortened: as §1

PRPF8 = PRPF8 (UniProt Q6P2Q9)
Procedure, shortened: as §1

PSMD7 = target: T3, PSMD7 (UniProt P51665)
T3 sequence (whole entry): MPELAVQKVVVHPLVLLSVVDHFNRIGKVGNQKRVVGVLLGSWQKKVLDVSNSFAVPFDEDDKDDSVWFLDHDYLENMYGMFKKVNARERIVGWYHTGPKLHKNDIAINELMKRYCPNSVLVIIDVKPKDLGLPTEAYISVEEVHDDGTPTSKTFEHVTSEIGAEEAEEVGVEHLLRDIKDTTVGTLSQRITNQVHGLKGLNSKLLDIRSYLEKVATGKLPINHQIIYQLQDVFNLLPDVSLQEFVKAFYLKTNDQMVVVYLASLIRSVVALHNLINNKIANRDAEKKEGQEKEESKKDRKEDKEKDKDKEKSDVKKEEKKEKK
Procedure, shortened: as §1

UCHL1 = UCHL1 (UniProt P09936)
Procedure, shortened: as §1

UCHL3 = target: T4, UCHL3 (UniProt P15374)
T4 sequence (whole entry): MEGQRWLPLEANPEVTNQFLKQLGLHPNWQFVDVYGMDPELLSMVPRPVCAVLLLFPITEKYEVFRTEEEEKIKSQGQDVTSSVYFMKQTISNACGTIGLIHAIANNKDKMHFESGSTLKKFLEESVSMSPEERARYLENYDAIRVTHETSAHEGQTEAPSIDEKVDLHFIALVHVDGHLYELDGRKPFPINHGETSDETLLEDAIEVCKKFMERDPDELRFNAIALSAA
Procedure, shortened: as §1

UCHL5 = target: T5, UCHL5 (UniProt Q9Y5K5)
T5 sequence (whole entry): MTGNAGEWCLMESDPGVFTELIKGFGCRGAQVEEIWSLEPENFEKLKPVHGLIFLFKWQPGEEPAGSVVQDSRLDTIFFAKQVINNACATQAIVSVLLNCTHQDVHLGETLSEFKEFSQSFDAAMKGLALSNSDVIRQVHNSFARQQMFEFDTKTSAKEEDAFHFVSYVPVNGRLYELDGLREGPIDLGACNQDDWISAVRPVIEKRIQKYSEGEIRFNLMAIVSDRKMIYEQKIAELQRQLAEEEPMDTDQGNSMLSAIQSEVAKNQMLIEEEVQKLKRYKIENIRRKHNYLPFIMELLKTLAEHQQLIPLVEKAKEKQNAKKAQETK
Procedure, shortened: as §1

USP10 = USP10 (UniProt Q14694)
Procedure, shortened: as §1

USP15 = target: T6, USP15 (UniProt Q9Y4E8)
T6 sequence (whole entry): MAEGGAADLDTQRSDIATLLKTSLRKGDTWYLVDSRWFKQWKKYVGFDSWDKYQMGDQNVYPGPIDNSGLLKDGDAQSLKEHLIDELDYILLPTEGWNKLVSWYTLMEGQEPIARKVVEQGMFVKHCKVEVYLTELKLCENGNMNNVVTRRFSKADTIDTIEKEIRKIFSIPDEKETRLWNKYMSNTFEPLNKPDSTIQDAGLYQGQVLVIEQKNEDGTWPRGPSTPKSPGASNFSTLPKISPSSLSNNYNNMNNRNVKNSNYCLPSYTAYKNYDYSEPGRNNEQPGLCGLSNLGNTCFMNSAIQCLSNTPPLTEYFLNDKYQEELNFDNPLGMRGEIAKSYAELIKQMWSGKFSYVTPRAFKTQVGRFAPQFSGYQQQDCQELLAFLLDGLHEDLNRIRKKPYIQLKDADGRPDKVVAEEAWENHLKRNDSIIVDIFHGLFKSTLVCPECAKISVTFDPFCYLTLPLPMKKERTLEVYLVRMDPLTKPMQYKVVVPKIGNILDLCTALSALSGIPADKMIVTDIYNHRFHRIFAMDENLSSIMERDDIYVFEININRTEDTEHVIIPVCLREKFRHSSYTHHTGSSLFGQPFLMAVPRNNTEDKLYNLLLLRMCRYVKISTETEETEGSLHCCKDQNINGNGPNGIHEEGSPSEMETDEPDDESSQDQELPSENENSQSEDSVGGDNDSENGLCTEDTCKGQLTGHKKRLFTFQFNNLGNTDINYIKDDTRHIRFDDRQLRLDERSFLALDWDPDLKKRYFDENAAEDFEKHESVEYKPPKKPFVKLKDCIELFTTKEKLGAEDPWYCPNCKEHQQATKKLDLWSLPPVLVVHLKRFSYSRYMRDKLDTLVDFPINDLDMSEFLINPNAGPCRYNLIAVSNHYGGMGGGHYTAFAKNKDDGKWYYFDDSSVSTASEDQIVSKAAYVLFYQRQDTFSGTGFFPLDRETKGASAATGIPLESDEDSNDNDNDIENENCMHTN
Procedure, shortened: as §1

USP16 = USP16 (UniProt Q9Y5T5)
Procedure, shortened: as §1

Measured: log2 ratio of Biotin-Ahx-Ub-VS probe labelling

Sequence of USP16 (Q9Y5T5 whole entry, looked up): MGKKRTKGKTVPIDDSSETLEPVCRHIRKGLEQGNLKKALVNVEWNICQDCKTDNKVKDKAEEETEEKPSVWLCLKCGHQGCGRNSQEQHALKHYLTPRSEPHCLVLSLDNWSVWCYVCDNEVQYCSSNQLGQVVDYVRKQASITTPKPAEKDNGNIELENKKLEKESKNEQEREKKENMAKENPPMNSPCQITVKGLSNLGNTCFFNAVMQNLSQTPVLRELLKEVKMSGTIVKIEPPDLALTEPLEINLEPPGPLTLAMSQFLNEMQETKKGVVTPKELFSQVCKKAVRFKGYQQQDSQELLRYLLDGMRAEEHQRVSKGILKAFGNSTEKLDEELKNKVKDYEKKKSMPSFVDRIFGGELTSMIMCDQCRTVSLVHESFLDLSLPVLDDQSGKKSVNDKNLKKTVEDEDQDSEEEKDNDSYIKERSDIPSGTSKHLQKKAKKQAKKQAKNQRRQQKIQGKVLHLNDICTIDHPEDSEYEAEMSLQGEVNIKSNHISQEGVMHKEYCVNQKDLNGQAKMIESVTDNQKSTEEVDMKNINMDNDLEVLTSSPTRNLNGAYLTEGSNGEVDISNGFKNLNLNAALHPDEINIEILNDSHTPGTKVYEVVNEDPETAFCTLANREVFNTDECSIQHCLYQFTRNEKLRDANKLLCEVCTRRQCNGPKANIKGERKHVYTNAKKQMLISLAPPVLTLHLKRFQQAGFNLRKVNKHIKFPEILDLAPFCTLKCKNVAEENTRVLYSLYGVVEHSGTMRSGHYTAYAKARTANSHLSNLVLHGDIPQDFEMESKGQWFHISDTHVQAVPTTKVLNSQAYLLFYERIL
Sequence of UCHL1 (P09936 whole entry, looked up): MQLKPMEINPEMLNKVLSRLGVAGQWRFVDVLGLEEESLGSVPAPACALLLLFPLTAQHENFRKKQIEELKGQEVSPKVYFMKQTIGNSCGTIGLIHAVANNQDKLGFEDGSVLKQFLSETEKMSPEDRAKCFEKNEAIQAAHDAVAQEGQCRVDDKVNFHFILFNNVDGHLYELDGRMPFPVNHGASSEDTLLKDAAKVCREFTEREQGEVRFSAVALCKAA
Sequence of USP10 (Q14694 whole entry): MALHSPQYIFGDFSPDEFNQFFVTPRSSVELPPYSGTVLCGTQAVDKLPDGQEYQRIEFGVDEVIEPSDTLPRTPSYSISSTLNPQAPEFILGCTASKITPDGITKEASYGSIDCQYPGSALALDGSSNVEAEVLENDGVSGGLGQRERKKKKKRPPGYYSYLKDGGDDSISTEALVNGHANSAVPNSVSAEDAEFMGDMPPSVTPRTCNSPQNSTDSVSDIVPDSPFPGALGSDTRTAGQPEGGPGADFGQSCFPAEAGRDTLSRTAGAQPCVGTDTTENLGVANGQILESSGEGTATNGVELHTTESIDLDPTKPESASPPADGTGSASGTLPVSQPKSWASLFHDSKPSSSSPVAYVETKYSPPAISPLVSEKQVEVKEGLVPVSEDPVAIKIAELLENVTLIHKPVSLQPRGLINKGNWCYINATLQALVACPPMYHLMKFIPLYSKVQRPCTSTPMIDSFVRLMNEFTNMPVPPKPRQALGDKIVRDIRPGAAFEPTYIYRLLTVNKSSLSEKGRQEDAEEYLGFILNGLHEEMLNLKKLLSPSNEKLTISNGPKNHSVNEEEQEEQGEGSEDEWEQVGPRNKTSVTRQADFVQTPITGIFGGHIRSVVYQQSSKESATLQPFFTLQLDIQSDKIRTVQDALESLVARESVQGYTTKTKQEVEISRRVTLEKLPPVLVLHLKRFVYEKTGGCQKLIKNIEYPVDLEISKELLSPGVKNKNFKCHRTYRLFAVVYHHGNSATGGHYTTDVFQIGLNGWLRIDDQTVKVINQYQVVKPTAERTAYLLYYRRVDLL

CN(C)C(=O)c1ccc(CNC(=O)CCl)cc1
inactive: OTUD6B -0.0231 | OTUD7B -0.351 | PRPF8 -0.0967 | PSMD7 -0.0924 | UCHL3 0.248 | UCHL5 -0.118 | USP10 -0.0496 | USP15 0.0414 | USP16 0.0806
active: UCHL1 -1.23
